Screening results (PubChem)
Pf growth 48h: P. falciparum growth inhibition at 48 hours (one generation); actives 5.9% (n = 310,000); Potency, µM (titrated, usually from 28.7 µM), usual class: inhibitors; P. falciparum luciferase growth in erythrocytes, 48 h
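First compound was added to culture medium, then infected red cells at 0.1% parasitemia and 2% hematocrit (final). After incubation at 37 C under 5% CO2, luciferase detection reagent was dispensed and light output recorded.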
NS1 function inh: blocks influenza NS1 protein function; AID 2326; Potency, µM (series often up to 46.1 µM); actives 0.4% (n = 270,000); calls by dose curve; note: actives are rising curves; nearly all actives have a fitted effect of over 50% in size
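Compounds were scored for reversing the slow growth caused by influenza A NS1 in S. cerevisiae, measured by optical density at 600 nm. Assay medium contained 2% galactose at pH 6.0; NS1-free yeast of the same strain were the positive control.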
CHX counter: counter-screen hit for Shiga toxin inhibitors, cycloheximide; actives 12% (n = 300,000); cell reporter, cycloheximide protein synthesis inhibition counterscreen; AID 2314; max response, %; in the data active = max response mostly above about 13%, no sharp cut-off; inactive = mostly below about 14%; note: read at 38.3 µM for the half of the compounds with a filed dose
Giardia FBPA inh: blocks Giardia fructose-bisphosphate aldolase activity; actives 0.71% (n = 290,000); A8B2U2; Potency, µM (doses to about 59.6 µM), most hits filed as inhibitors; purified Giardia FBPA; note: nearly all actives have a fitted effect of over 55% in size
Target sequence (A8B2U2 whole entry, looked up): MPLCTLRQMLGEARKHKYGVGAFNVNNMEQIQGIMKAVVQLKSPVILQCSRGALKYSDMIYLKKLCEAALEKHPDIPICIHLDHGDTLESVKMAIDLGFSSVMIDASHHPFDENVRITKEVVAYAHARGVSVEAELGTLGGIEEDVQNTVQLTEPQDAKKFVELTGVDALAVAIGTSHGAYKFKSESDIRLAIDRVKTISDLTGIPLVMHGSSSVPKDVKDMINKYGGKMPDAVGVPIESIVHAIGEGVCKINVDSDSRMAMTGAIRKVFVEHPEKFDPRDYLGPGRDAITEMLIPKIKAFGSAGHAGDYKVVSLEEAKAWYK
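40 nM FBPA preincubated 10 min at RT with compound (up to 57.5 uM final), then substrate plus GAPDH/TPI/NAD/arsenate coupling and diaphorase/resazurin added. Fluorescence read after 20 min at RT, 525/598 nm.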
Pf growth 96h: P. falciparum growth inhibition at 96 hours | P. falciparum luciferase reporter growth, 96 h | Potency, µM (series often up to 28.7 µM), most hits filed as inhibitors | actives 6.9% (n = 320,000) | AID 504834
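96 h incubation, 37 C, 5% CO2, of luciferase-reporter P. falciparum-infected RBCs (2% hematocrit, 0.05% parasitemia final) with test compounds; endpoint luminescence.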
Shiga toxin inh: Shiga toxin inhibition. Vero cells, Shiga toxin protein synthesis inhibition reporter. inhibition, % at 38.7 µM. actives 9.2% (n = 290,000). AID 2315; in the data active = inhibition mostly above about 28%, no sharp cut-off; inactive = mostly below about 43%
Numbers stand for hits; – = inactive; ? = inconclusive; · = no result shown; + = active, no number; [ ] = dose if it differs, or a comment. The list is not random: actives were taken first. Their share in the collection is about 21%. Unless noted, calls come from the whole dose curve; as a rule, active = well fitted curve in the direction sought with a large enough effect; inconclusive = small, poorly fitted or top-dose-only effect, or another doubt; inactive = no such curve, though single readings can be large; an effect the other way counts as inactive or inconclusive.

SMILES	Pf growth 48h	NS1 function inh	CHX counter	Giardia FBPA inh	Pf growth 96h	Shiga toxin inh
CC(/C=C/c1ccco1)=N/NC(=O)c1ccccc1Cl	–	–	26	–	–	–
C/C(=N\O)c1ccc2c(c1)OCCO2	–	·	–	–	–	–
O=C(NCc1cccs1)c1ccc(Cl)c(S(=O)(=O)N2CCCC2)c1	0.33µM	·	–	–	?	–
CCO[C@H]1OC(C(=O)N2CCN(Cc3ccccc3)CC2)=C[C@@H](C)[C@@H]1CCCO	–	–	–	–	–	–
Cc1cnc(CNc2cc(-c3ccc(C(=O)N(C)C)cc3)ncn2)cn1	·	·	·	–	·	·
Cn1c(SCC(=O)NCC2CCCO2)nc2c(c1=O)SCC2 (stereo unspecified)	–	–	–	·	–	–
C[n+]1cccc2cccc([O-])c21	3.3µM	–	–	0.45µM	?	–
O=C(NCCc1ccccc1)Nc1ccc(Cl)cc1	–	–	46	–	–	46
COc1ccc(/C(C)=N/NC(=O)C2C3CCCCC32)c(OC)c1 (stereo unspecified)	–	–	–	–	–	41
CCN1C(=O)[C@H]2[C@H]3[C@H](O)[C@H](O)C/C(=N/OCC[C@H]4C=C[C@H](OC(C)=O)[C@@H](COC(C)=O)O4)[C@@H]3CC[C@@H]2C1=O	·	·	·	–[12.9 µM]	·	·
COc1ccc([C@@H]2[C@@H]3C(=O)N(C(C)(C)C)C(=O)[C@@H]3[C@]3(Cc4ccc(Cl)cc4)C(=O)N(c4ccc(OC)cc4)C(=O)N23)cc1	?	·	·	·	13µM	·
CC(Nc1nc(=S)nc(Nc2ccc(F)cc2)[nH]1)c1ccccc1 (stereo unspecified)	11.7µM	?	–	–	10.4µM	·
CCc1ccc(NC(=O)c2cc(C)nn2-c2ccccc2)cc1	–[0.00184 µM]	–	13	–	–	–
COc1ccc2nc(Nc3ccccc3OC)sc2c1	–	·	32.3	–	–	90.2
COc1ccc(CNc2ccnc(-c3ccccc3C(F)(F)F)n2)c(OC)c1	·	·	·	–	·	·
Cc1cccc(C)c1NC(=O)c1sccc1SCc1cccc(C(F)(F)F)c1	?	–	–	–	?	–
CC(=N\NC(=O)c1ccc([N+](=O)[O-])cc1)/C(=N/O)C(=O)Nc1ccccc1	?	–	–	–	–	–
Cc1oc2ccc(O)cc2c1C(=O)c1ccc(Cl)cc1	·	–	17.0	–	–	–
COc1ccc(-n2c(Cc3cccn3C)nnc2SCC(=O)N2CCCc3ccccc32)cc1	?	?	–	–	–	–
CCOC(=O)c1nnc2cc(-c3ccc(Br)cc3)nn2c1C	–	–	–	–	?	–
Cc1ccc(-c2c[n+](CC(=O)Nc3cc(=O)n(C)c(=O)n3C)c3n2CCC3)cc1	4.15µM	–	–	–	1.17µM	–
Cc1cc(=O)[nH]c(SCC(=O)c2ccccc2)c1C#N	–	–	–	?	–	–
O=C(Oc1cccc([N+](=O)[O-])c1)c1cc(-c2ccccc2)nc2ccccc12	–	–	–	·	?	–
CCCCN(C(=O)Cc1ccc(S(=O)(=O)N2CCOCC2)s1)c1c(N)n(CCCC)c(=O)[nH]c1=O	–	·	·	·	–	·
COc1ccc(CCC(=O)NC(C)C2CCCO2)cc1 (stereo unspecified)	–	–	–	–	?	–
SMILES	Pf growth 48h	NS1 function inh	CHX counter	Giardia FBPA inh	Pf growth 96h	Shiga toxin inh
COc1ccc(C2CCCN2C(=S)Nc2ccc(C)cc2Cl)cc1OC (stereo unspecified)	–	·	–	–	–	64
O=C(O)CC1SC(=Nc2ccc(O)cc2)NC1=O (stereo unspecified)	–	·	–	–	–	–
CCOC(=O)N1CCN(C(=O)c2ccc3c(c2)NC(=O)/C(=C\c2ccc(OC)c(OC)c2)S3)CC1	?	–	–	–	13µM	–
CCCCOc1ccc(C(=O)NCC(=O)NCCOc2ccc(C)cc2)cc1	–	·	·	·	–	·
O=C(C1=C[C@H](c2ccc(C(F)(F)F)cc2)C[C@H](OCc2ccc(CO)cc2)O1)N1CCN(Cc2ccc3c(c2)OCO3)CC1	?	–	–	–	3.7µM	–
O=C(O)C1CCN(C(=O)CSc2nc3ccccc3s2)CC1	–	·	–	–	–	–
C=CCNC(=O)c1ccccc1NS(=O)(=O)c1ccc(SC)cc1	–	–	–	–	·	–
CC[Si](CC)(CC)O[C@H]([C@@H](C)COCOC)[C@@H](C)COCc1ccc(OC)cc1	·	·	–	–	·	–
CC(=O)c1c(C)[nH]c(C(=O)COc2cc(C)ccc2C(C)C)c1C	·	–	–	–	4.7µM	–
Nc1cccc(C(=O)OCC(=O)c2ccccc2)c1	–	–	44	–	–	+
CC(=O)Oc1cc2cccc(OC(C)=O)c(=O)c2c(OC(C)=O)c1OC(C)=O	?	–	–	–	15µM	–
N#Cc1ccc(NCC(=O)Nc2ccc(S(=O)(=O)N3CCCCC3)cc2)cc1	9.28µM	·	·	·	?	·
Cc1cc(Nc2ccc(F)c(Cl)c2)n2nc(C)nc2n1	3.29µM	–	–	–	–	–
COC(=O)c1cccc(C23CC4(C2)[C@H](CN(Cc2ccc(-c5ccccc5)cc2)[C@@H]4c2ccccc2)C3c2ccc(Cl)nc2)c1 (stereo partly specified)	?	–	–	–	?	–
C#CCOCCOCCOCCNc1nc(N2CCN(C(=O)CCCCCCCCCCNC(=O)[C@@H](CCSC)n3cc(CCO)nn3)CC2)nc(N2CCN(C(=O)CCCCCCCCCCNC(=O)[C@@H]([C@H](C)O)n3cc(C)nn3)CC2)n1	0.147µM	·	·	·	0.165µM	·
Cc1ccc(C)n1-c1ccc(C(=O)NC2CCN(Cc3ccccc3)CC2)cc1	?	–	–	–	12µM	–
CCC(C)[C@H](NC(=O)[C@@H]1CSC2c3ccccc3C(=O)N21)C(=O)NCc1ccco1 (stereo partly specified)	–	–	–	–	–	–
COc1cccc(C2NC(=S)NC3=C2CCc2ccccc23)c1 (stereo unspecified)	–	–	–	15.8µM	?	–
CC(=O)c1cccc(NC(=O)N2CCc3ccccc3C2)c1	–	–	25	–	–	100
COc1cc(C(=O)OCC(=O)N2CCCC2)cc(OC)c1OC	–	–	–	–	·	–
Nn1cnnc1N/N=C\c1ccc(-c2ccccc2[N+](=O)[O-])o1	–	–	17	1.8µM	–	–
Cc1nc(C2COc3ccccc3O2)sc1C(=O)O (stereo unspecified)	–	–	13.1	–	?	70.7
CCn1c(COc2ccc(Cl)cc2)nnc1SCC(=O)Nc1ccc2c(c1)OCO2	–	–	–	–	10µM	–
CCOC(=S)SCc1cn2cccc(C)c2n1	–	·	23.9	?	–	–
O=C(CCc1nnc2n(CCc3ccccc3)c(=O)c3ccccc3n12)NCCCN1CCCCC1	–	–	–	·	3.7µM	–
CCN(CC)C(=O)c1nn(-c2ccc(OC)cc2)c(=O)c2c(N)scc12	·	·	–	·	·	–
